Compounds without any hit were thinned out: in the full panel of roughly 83,000, 20% have a hit.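 Cell lines were cultured in 96-well plates, exposed to a single compound concentration, and assessed for percent growth 48 hours later.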 A number with no mark means an inactive call. Active and inactive are the calls of the source. How the source made its calls: active means growth percent below 10; inactive means the rest.

This experiment has as its system EKVX NSCLC. Description: NCI-60 one-dose screen, 48 h (100 = growth as untreated, 0 = no growth, -100 = all killed). As to conditions: 10 µM unless noted.
`O=c1cc(Cc2ccc([N+](=O)[O-])cc2)[nH]c(=O)[nH]1`: the growth is 115%.

For the compound `Cc1ccc(/C=C2\CN(C(=O)CCN3CCC(=NO)CC3)C/C(=C\c3ccc(C)cc3)C2=O)cc1`, the growth was 8.39% (active).

`O=C1Nc2ccc3c(c2/C1=C\c1cc2c(cc1Br)OCO2)OCO3`: the growth was 37.3%.

In the case of `c1ccc(-c2nc(N3CCNCC3)c3nc(-c4ccccc4)oc3n2)cc1`, the growth is 74.3%.

For the compound `CCN(CC)c1ccc(CNc2ccnc3ccccc23)cc1`, the growth was 45.3%.

For `CN(CCCCN(C[C@H]1Cc2ncccc2CN1)[C@H]1CCCc2cccnc21)C1CCC(F)(F)CC1`, the growth is 87.4%.

Regarding `ClC(Cl)c1nc(-c2ccccc2)nc2cc(-c3ccccc3)nn12`, the growth was 58.6%.

For the compound `O=[N+]([O-])c1ccc(OCCCOc2ccccc2)cc1`, the growth is 96.8%.

As for `N#C/C(=C1C=C/C(=N/O)C(Cl)=C/1)c1ccc(Cl)cc1`, the growth is 93.6%.

Regarding `CCCCC(CC)OC(=O)C(Br)CC` (stereo not given), the growth is 105%.

In the case of `C=C[C@@H]1C[C@@H]2Cc3c(C)cc(C)cc3N1O2`, the growth is 81.6%.

Consider `C=C[C@@H]1C[C@@H]2Cc3ccccc3N1O2`, for which the growth was 99.5%.

As for `CC(=O)OC[C@]12CC[C@H]3[C@@H](C[C@H]4O[C@]45CC=CC(=O)[C@]35C)[C@]1(O)CC[C@@]2(O)[C@@](C)(O)C1CC(C)=C(C)C(=O)O1` (stereo not given in full), the growth is -14.1% (active).

Regarding `CO[C@H]1NC(=O)N(S(=O)(=O)c2ccc(Cl)cc2)[C@@H]1OC`, the growth was 101%.

For `COC(=O)c1cc2cc(-c3ccc(OC)cc3)cnc2[nH]1`, the growth is 47%.
